Screens as filed in PubChem.
In the library only some 4% were active in any assay of this set; here they are far more common.
BoNT-F LC inh = blocks Botulinum neurotoxin F light chain protease | Multiplex microsphere protease cleavage assay, flow cytometry | inhibition, % at 10 µM | 360,000 compounds, 0.22% hits; in the data active means inhibition above about 35%, passing the limit was not always enough; inconclusive means no clear call, values can overlap the other calls
MazEF act = activators of E. coli MazEF toxin-antitoxin RNase. FAM/BHQ RNA-DNA oligo cleavage fluorescence, 5 h. activation, % at 20 µM. 350,000 compounds, 0.32% hits. AID 504720; in the data active means activation above about 50%
Anthrax LF prot = inhibitors of Bacillus anthracis lethal factor protease; P15917; multiplex microsphere protease cleavage assay, LF; inhibition, % at 10 µM; 360,000 compounds, 0.12% hits; AID 588501
BoNT A protease = inhibitors of Botulinum neurotoxin A light chain protease | multiplex microsphere protease substrate cleavage, flow cytometry | inhibition, % at 10 µM | 360,000 compounds, 0.17% hits
VHR inh abs = inhibitors of human VHR1 phosphatase (DUSP3) | 290,000 compounds, 0.52% hits | recombinant VHR phosphatase, pNPP absorbance | AID 1654 | inhibition, % at 13.3 µM; in the data active means inhibition above about 50%
Bead autofluor = flagged as autofluorescent in microsphere protease counterscreen. compound autofluorescence counterscreen, microsphere flow cytometry; active compounds read high. fluorescence intensity (no concentration beside the values). 360,000 compounds, 3.1% hits. AID 624483; in the data active means fluorescence intensity above about 16000; inconclusive means no clear call, values can overlap the other calls
A number is an active result. Unless noted, no stated cut-off is given here; in the data, active means inhibition above about 30%; inconclusive means no clear call, values can overlap the other calls; inactive means below that.

Screening CC1CCCN(C(=O)NC(=O)c2ccc(Cl)cc2)C1 (stereo not drawn) returned BoNT-F LC inh inactive, MazEF act inactive, Anthrax LF prot inactive, BoNT A protease inactive, VHR inh abs inactive and Bead autofluor inactive.
`Cn1nc(-c2ccc(C(=O)N3CCN(CCO)CC3)cc2)c2ccccc2c1=O` gave BoNT-F LC inh inactive, MazEF act inactive, Anthrax LF prot inactive, BoNT A protease inconclusive, VHR inh abs inactive and Bead autofluor 21691.
For COCCn1ccc2c(OCC(=O)NCCc3ccc(OC)c(OC)c3)cccc2c1=O the results were BoNT-F LC inh inconclusive, MazEF act inactive, Anthrax LF prot inconclusive, BoNT A protease inactive and Bead autofluor inactive.
`CCn1c(=S)sc2c(=O)n(-c3ccccc3)c(SC)nc21` gave BoNT-F LC inh inactive, MazEF act inactive, Anthrax LF prot inactive, BoNT A protease inactive, VHR inh abs inactive and Bead autofluor inactive.
Cc1cccc(CC(=O)NCCn2c(C)cc3ccccc32)c1 was read as BoNT-F LC inh inactive, MazEF act inactive, Anthrax LF prot inactive, BoNT A protease 89, VHR inh abs inactive and Bead autofluor inactive.
`CC1CCCN(CCCNC(=O)C2CCC(CNS(=O)(=O)c3cccc4nsnc34)CC2)C1` (stereo not drawn) gave BoNT-F LC inh inactive, MazEF act inactive, Anthrax LF prot inactive, BoNT A protease inactive, VHR inh abs inactive and Bead autofluor inactive.
For CC(Sc1nnc(-c2ccccc2)c(-c2ccccc2)n1)C(=O)N1CCc2ccccc21 (stereo not drawn) the results were BoNT-F LC inh inactive, MazEF act inactive, Anthrax LF prot inactive, BoNT A protease inactive, VHR inh abs inactive and Bead autofluor inactive.
Screening Cc1cccc(C)c1NC(=O)Cn1c(=O)n(CCCC(=O)NCc2ccco2)c(=O)c2sccc21 returned BoNT-F LC inh inactive, MazEF act inactive, Anthrax LF prot inactive, BoNT A protease inactive, VHR inh abs inactive and Bead autofluor 22217.
For Cc1ccc(N2CN=c3s/c(=C\c4ccccn4)c(=O)n3C2)cc1 the results were BoNT-F LC inh inactive, MazEF act inactive, Anthrax LF prot inactive, BoNT A protease inconclusive, VHR inh abs inactive and Bead autofluor 18880.
`CC(=O)NCCOC(=O)Nc1ccncc1` gave BoNT-F LC inh inactive, MazEF act inactive, Anthrax LF prot inactive, BoNT A protease inactive, VHR inh abs inactive and Bead autofluor 20618.
For Cc1cc(C(=O)N/N=C/c2ccc(-c3ccc([N+](=O)[O-])cc3C)o2)n[nH]1 the results were BoNT-F LC inh inactive, MazEF act 75.4, Anthrax LF prot inactive, BoNT A protease inactive, VHR inh abs inactive and Bead autofluor inactive.
Screening COc1ccc(CNC(=O)Cn2nc(C(F)(F)F)c3c2CCC3)cc1 returned BoNT-F LC inh inactive, MazEF act inactive, Anthrax LF prot inactive, BoNT A protease inactive, VHR inh abs inactive and Bead autofluor inactive.
Screening CC1CCCCC1NC(=O)c1ccc(N2CCCC2=O)cc1 (stereo not drawn) returned BoNT-F LC inh inactive, MazEF act inactive, Anthrax LF prot inactive, BoNT A protease inconclusive, VHR inh abs inactive and Bead autofluor 22649.
Screening CC(C)(Cc1ccc(O)cc1)NC(=O)SCc1ccccc1 returned BoNT-F LC inh inactive, MazEF act inactive, Anthrax LF prot inactive, BoNT A protease inactive, VHR inh abs 51.3 and Bead autofluor inactive.
For CSCC[C@H](NC(=O)OC(C)(C)C)c1nnc(SCC=C(C)C)o1 the results were BoNT-F LC inh inactive, MazEF act inactive, Anthrax LF prot inactive, BoNT A protease inactive, VHR inh abs inactive and Bead autofluor 25549.
`CC(=O)c1ccc(NC(=S)N2CCN(CCN3C(=O)c4cccc5cccc(c45)C3=O)CC2)cc1` gave BoNT-F LC inh inactive, MazEF act inactive, Anthrax LF prot inactive, BoNT A protease inactive, VHR inh abs 55.4 and Bead autofluor inactive.
`Cc1ccc(S(=O)(=O)NCc2ccc3c(c2)OCO3)cc1C` gave BoNT-F LC inh inconclusive, MazEF act inactive, Anthrax LF prot inactive, BoNT A protease inactive, VHR inh abs inactive and Bead autofluor inactive.
`CC(C)(C)c1cc(NC(=O)c2ccco2)no1` gave BoNT-F LC inh inactive, MazEF act inactive, Anthrax LF prot inactive, BoNT A protease inactive, VHR inh abs inactive and Bead autofluor inactive.
For CCCOc1ccc(C(=O)Nc2ccc(S(=O)(=O)Nc3cc(C)nc(C)n3)cc2)cc1 the results were BoNT-F LC inh inactive, MazEF act inactive, Anthrax LF prot inactive, BoNT A protease inactive, VHR inh abs 52 and Bead autofluor inactive.
`C=CCNC(=O)c1ccc(N(C)S(=O)(=O)c2ccc(OC)cc2)cc1` gave BoNT-F LC inh inactive, MazEF act inactive, Anthrax LF prot inactive, BoNT A protease inactive, VHR inh abs inactive and Bead autofluor 16765.
CC(=O)Nc1ccc(NC(=O)CSc2ccc(C)cc2)cc1 was read as BoNT-F LC inh inactive, MazEF act inactive, Anthrax LF prot inactive, BoNT A protease inactive, VHR inh abs inactive and Bead autofluor inactive.
For O=C(CSCC(=O)N1CCN(c2ccccc2)CC1)Nc1nc(-c2ccc(Cl)s2)cs1 the results were BoNT-F LC inh inactive, MazEF act inactive, Anthrax LF prot inactive, BoNT A protease inactive, VHR inh abs inactive and Bead autofluor inactive.
COc1ccc(/C=C/C(=O)OC(C)CN2CCOCC2)cc1 (stereo not drawn) was read as BoNT-F LC inh inactive, MazEF act inactive, Anthrax LF prot inactive, BoNT A protease inactive, VHR inh abs inactive and Bead autofluor 17262.
For N#Cc1c(N)nc(SCc2ccccc2)c(C#N)c1-c1ccco1 the results were BoNT-F LC inh inactive, MazEF act inactive, Anthrax LF prot inactive, BoNT A protease inactive, VHR inh abs inactive and Bead autofluor inactive.
For COCc1ccc(CN2CCC(N3CCC(C(=O)N4CCCC4)CC3)CC2)o1 the results were BoNT-F LC inh inactive, MazEF act inactive, Anthrax LF prot inactive, BoNT A protease inactive, VHR inh abs 52 and Bead autofluor inactive.
Screening Cc1cc(C)c(NC(=O)Cn2nnc(C(=O)NCc3ccc4c(c3)OCO4)c2N)c(C)c1 returned BoNT-F LC inh inactive, MazEF act 70.2, Anthrax LF prot inactive, BoNT A protease inactive, VHR inh abs inactive and Bead autofluor inactive.
COc1cccc(CN2CC(C(=O)N3CCSCC3)CCC2=O)c1 (stereo not drawn) was read as BoNT-F LC inh inactive, MazEF act inactive, Anthrax LF prot inactive, BoNT A protease inactive and Bead autofluor inactive.
Screening COc1cccc(/C=N/N2CCN(c3ccccc3OC)CC2)c1 returned BoNT-F LC inh inactive, MazEF act inactive, Anthrax LF prot inactive, BoNT A protease inactive, VHR inh abs inactive and Bead autofluor 24263.
For CCOc1ccccc1N=c1oc2cc(O)ccc2cc1C(=O)NCC1CCCO1 (stereo not drawn) the results were BoNT-F LC inh inactive, MazEF act inactive, Anthrax LF prot inactive, BoNT A protease inactive, VHR inh abs inactive and Bead autofluor 16487.
